3CLpro inhibitor: SARS-CoV 3CLpro protease inhibition | P0C6X7 | recombinant SARS-CoV 3CLpro, quenched FRET peptide cleavage | inhibition, % at 6 µM | 0.14% of 290,000 active; in the data active = inhibition above about 12%
Anthrax LF inh2: blocks Bacillus anthracis lethal factor protease | P15917 | multiplex microsphere protease cleavage assay, LF | inhibition, % at 10 µM | 0.12% of 360,000 active | AID 588501; note: plate controls were buffer without enzyme for full effect and enzyme alone for no effect
Target sequence (P15917 whole entry, looked up): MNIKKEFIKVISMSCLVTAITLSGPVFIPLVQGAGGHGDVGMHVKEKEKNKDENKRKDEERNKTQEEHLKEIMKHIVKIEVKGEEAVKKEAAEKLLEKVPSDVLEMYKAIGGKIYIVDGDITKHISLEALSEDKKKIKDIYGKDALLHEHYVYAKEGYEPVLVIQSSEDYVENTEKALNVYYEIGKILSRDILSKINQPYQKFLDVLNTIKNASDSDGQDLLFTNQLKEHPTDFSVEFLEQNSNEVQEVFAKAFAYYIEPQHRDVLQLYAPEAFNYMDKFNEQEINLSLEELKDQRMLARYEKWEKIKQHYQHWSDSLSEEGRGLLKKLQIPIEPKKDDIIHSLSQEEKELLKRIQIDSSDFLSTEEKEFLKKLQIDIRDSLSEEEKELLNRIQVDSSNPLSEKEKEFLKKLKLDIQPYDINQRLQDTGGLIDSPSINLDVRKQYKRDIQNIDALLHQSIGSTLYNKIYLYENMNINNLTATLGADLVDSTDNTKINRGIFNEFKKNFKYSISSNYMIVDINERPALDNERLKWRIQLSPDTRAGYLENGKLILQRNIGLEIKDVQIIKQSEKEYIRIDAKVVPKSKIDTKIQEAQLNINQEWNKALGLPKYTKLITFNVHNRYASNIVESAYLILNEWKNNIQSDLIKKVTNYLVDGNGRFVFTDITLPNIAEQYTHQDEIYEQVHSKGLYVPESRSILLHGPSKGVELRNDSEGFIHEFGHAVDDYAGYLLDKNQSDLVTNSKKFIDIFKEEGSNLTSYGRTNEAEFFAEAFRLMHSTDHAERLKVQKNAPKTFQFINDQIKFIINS
BoNT-F LC inh: inhibitors of Botulinum neurotoxin F light chain protease. Multiplex microsphere protease cleavage assay, flow cytometry. inhibition, % at 10 µM. 0.22% of 360,000 active. AID 588497; in the data active = inhibition above about 35%, passing the limit was not always enough; inconclusive = no clear call, values can overlap the other calls; note: plate controls were buffer without enzyme for full effect and enzyme alone for no effect
Autofluor counter: flagged as autofluorescent in microsphere protease counterscreen. compound autofluorescence counterscreen, microsphere flow cytometry; active compounds read high. fluorescence intensity (concentration not given with the values). 3.1% of 360,000 active; in the data active = fluorescence intensity above about 16000; inconclusive = no clear call, values can overlap the other calls
BoNT-A LC inh2: blocks Botulinum neurotoxin A light chain protease | multiplex microsphere protease substrate cleavage, flow cytometry | inhibition, % at 10 µM | 0.17% of 360,000 active | AID 588499; note: plate controls were buffer without enzyme for full effect and enzyme alone for no effect
BJeLR lethal: kills HRASV12-expressing BJeLR cells. inhibition, % (concentration not given with the values). BJeLR (HRASV12) viability, CellTiter-Glo ATP luminescence, 48 h. AID 1554. 0.17% of 300,000 active; in the data active = inhibition above about 50%; inconclusive = no clear call, values can overlap the other calls
* = called active by the depositor; ! = not confirmed by another sample. Hits are enriched below; roughly 3.6% of the tested compounds scored in any of these assays. Cut-off read from the data, not from the text of the source, unless noted: active = inhibition above about 30%; inconclusive = no clear call, values can overlap the other calls; inactive = below that.

Results for CCCSc1nnc(NC(=O)c2nc(SC)ncc2Cl)s1 ?
3CLpro inhibitor: -1; Anthrax LF inh2: -2; BoNT-F LC inh: 8; Autofluor counter: 19506*; BoNT-A LC inh2: inconclusive; BJeLR lethal: -10

How did Cc1nn(Cc2ccccc2)c(C)c1NC(=O)c1cccs1 do in these assays?
3CLpro inhibitor: -3; Anthrax LF inh2: 0; BoNT-F LC inh: 4; Autofluor counter: 10350; BoNT-A LC inh2: 1; BJeLR lethal: 0

Results for CCc1nnc(NC(=O)CCN2C(=O)c3ccccc3C2=O)s1 ?
3CLpro inhibitor: 2; Anthrax LF inh2: -2; BoNT-F LC inh: -2; Autofluor counter: 22862*; BoNT-A LC inh2: 0; BJeLR lethal: 10

Results for Cc1ccc(/C(N)=N/OC(=O)c2cc(-c3ccccc3)nc3ccccc23)cc1 ?
3CLpro inhibitor: -2; Anthrax LF inh2: -10; BoNT-F LC inh: -5; Autofluor counter: 6309; BoNT-A LC inh2: 0; BJeLR lethal: 12

What do the screens show for `COc1cc(C(O)P(=O)(OCCC(C)C)c2ccc(N(C)C)cc2)cc(OC)c1OC` (stereo not given)?
3CLpro inhibitor: 0; Anthrax LF inh2: 12; BoNT-F LC inh: -16; Autofluor counter: 3308; BoNT-A LC inh2: -2; BJeLR lethal: -2

What do the screens show for `Cc1cc(C(=O)NNC(=S)NCC2CCCO2)cs1` (stereo not given)?
3CLpro inhibitor: -2; Anthrax LF inh2: -8; BoNT-F LC inh: 1; Autofluor counter: 19574*; BoNT-A LC inh2: 2; BJeLR lethal: 0

Results for C(=C\c1ccccc1)/CSc1nnc(-c2ccccc2)n1Cc1ccco1 ?
3CLpro inhibitor: 7; Anthrax LF inh2: -2; BoNT-F LC inh: 1; Autofluor counter: 23193*; BoNT-A LC inh2: 1; BJeLR lethal: -7

How did O=C(CSc1nc(-c2ccco2)cc(C(F)(F)F)n1)Nc1ccc2c(c1)CCC2 do in these assays?
3CLpro inhibitor: -4; Anthrax LF inh2: -1; BoNT-F LC inh: 10; Autofluor counter: 3453; BoNT-A LC inh2: 2; BJeLR lethal: -4

What do the screens show for `COC(=O)c1c(NC(=O)c2ccc(Br)s2)sc2c1CCC2`?
3CLpro inhibitor: 5; Anthrax LF inh2: -4; BoNT-F LC inh: 2; Autofluor counter: 21623*; BoNT-A LC inh2: 3; BJeLR lethal: 4

Results for CCOC(=O)C(Cc1ccccc1)NC(=O)Cn1nnc(-c2ccccc2)n1 (stereo not given) ?
3CLpro inhibitor: -5; Anthrax LF inh2: 4; BoNT-F LC inh: -2; Autofluor counter: 20857*; BoNT-A LC inh2: -3; BJeLR lethal: 6

How did COc1ccc(CCN(C)Cc2c(F)cccc2F)cc1OC do in these assays?
3CLpro inhibitor: -2; Anthrax LF inh2: -2; BoNT-F LC inh: -2; Autofluor counter: 23473*; BoNT-A LC inh2: inconclusive; BJeLR lethal: -4

Results for O=C(Cc1cccc(C(F)(F)F)c1)NCc1ccc(Cl)cc1 ?
3CLpro inhibitor: 5; Anthrax LF inh2: 0; BoNT-F LC inh: 0; Autofluor counter: 2705; BoNT-A LC inh2: 0; BJeLR lethal: 1

How did CCOCCCNC(=O)CCNC(=O)c1cc(OC)c(OC)c(OC)c1 do in these assays?
3CLpro inhibitor: -1; Anthrax LF inh2: -4; BoNT-F LC inh: -3; Autofluor counter: 20238*; BoNT-A LC inh2: -1; BJeLR lethal: -15

Results for C/C(=N/NC(=O)c1ccc(C)nc1)c1ccc2c(c1)CCCC2 ?
3CLpro inhibitor: -3; Anthrax LF inh2: 0; BoNT-F LC inh: -6; Autofluor counter: 1959; BoNT-A LC inh2: 0; BJeLR lethal: 4

How did c1ccc(CNc2ncnc3ccccc23)cc1 do in these assays?
3CLpro inhibitor: -4; Anthrax LF inh2: -2; BoNT-F LC inh: 8; Autofluor counter: 20097*!; BoNT-A LC inh2: 6; BJeLR lethal: 2

Results for Cc1ccc(C(=O)NCC#N)cc1 ?
3CLpro inhibitor: -1; Anthrax LF inh2: -1; BoNT-F LC inh: 2; Autofluor counter: 2108; BoNT-A LC inh2: 0; BJeLR lethal: -14

How did CCOc1ccc(-c2n[nH]c(C)c2Oc2ccc(OC)cc2)c(O)c1 do in these assays?
3CLpro inhibitor: 4; Anthrax LF inh2: -7; BoNT-F LC inh: -4; Autofluor counter: 3066; BoNT-A LC inh2: 0; BJeLR lethal: -6

How did CCOC(=O)N/N=C(\C)c1ccc(-n2cnnn2)cc1 do in these assays?
3CLpro inhibitor: 4; Anthrax LF inh2: 4; BoNT-F LC inh: -4; Autofluor counter: 4673; BoNT-A LC inh2: 2; BJeLR lethal: -1

How did Cc1ccc(-n2c(=O)cc(NCc3cccnc3)[nH]c2=O)cc1 do in these assays?
3CLpro inhibitor: 2; Anthrax LF inh2: 0; BoNT-F LC inh: 2; Autofluor counter: 21543*; BoNT-A LC inh2: 2; BJeLR lethal: -2

Results for CCOC(=O)CCCCC(=O)c1[nH]c(=O)[nH]c1C[n+]1ccc(C)cc1 ?
3CLpro inhibitor: 2; Anthrax LF inh2: -3; BoNT-F LC inh: -2; Autofluor counter: 4458; BoNT-A LC inh2: 0; BJeLR lethal: 3

What do the screens show for `Cc1ccc(S(=O)(=O)NC(=NCC(=O)O)c2ccc(F)cc2)cc1`?
3CLpro inhibitor: -2; Anthrax LF inh2: -1; BoNT-F LC inh: -8; Autofluor counter: 25722*; BoNT-A LC inh2: -4; BJeLR lethal: 6

Results for CCOC(=O)C1C(=O)CC(C)(O)C(C(=O)OCC)C1c1cc(Br)ccc1OC (stereo not given) ?
3CLpro inhibitor: 2; Anthrax LF inh2: -3; BoNT-F LC inh: 8; Autofluor counter: inconclusive; BoNT-A LC inh2: -2; BJeLR lethal: -2

How did O=C(C1CC1)N1CCN(c2ccc(O)cc2)CC1 do in these assays?
3CLpro inhibitor: 2; Anthrax LF inh2: -2; BoNT-F LC inh: -14; Autofluor counter: 7156; BoNT-A LC inh2: -4; BJeLR lethal: 6

What do the screens show for `CC(C)=CCSc1nnc([C@@H](N)Cc2c[nH]c3ccccc23)o1`?
3CLpro inhibitor: 2; Anthrax LF inh2: -5; BoNT-F LC inh: -10; Autofluor counter: 7689; BoNT-A LC inh2: -1; BJeLR lethal: 4

What do the screens show for `O=C(NCCN1CCN(Cc2ccccc2Cl)CC1)Nc1ccccc1`?
3CLpro inhibitor: -3; Anthrax LF inh2: 1; BoNT-F LC inh: 1; Autofluor counter: 23034*; BoNT-A LC inh2: 2; BJeLR lethal: -7

How did Cc1cccc(C)c1NC(=O)C1(C)CCC(=O)N1CCc1c[nH]c2ccccc12 (stereo not given) do in these assays?
Anthrax LF inh2: -3; BoNT-F LC inh: 2; Autofluor counter: 5515; BoNT-A LC inh2: -1

How did CCCCSc1cc(=O)n(-c2ccccc2)nc1C(=O)OCC do in these assays?
3CLpro inhibitor: 1; Anthrax LF inh2: 0; BoNT-F LC inh: -4; Autofluor counter: 23302*; BoNT-A LC inh2: -2; BJeLR lethal: -16

Results for O=C(Nc1cccc2nsnc12)c1cccs1 ?
3CLpro inhibitor: -3; Anthrax LF inh2: 0; BoNT-F LC inh: 4; Autofluor counter: 21640*!; BoNT-A LC inh2: 2; BJeLR lethal: -10

Results for COC(=O)/C(=C1/Oc2ccc(C(C)(C)C)cc2S1)C(F)(F)F ?
3CLpro inhibitor: -2; Anthrax LF inh2: -1; BoNT-F LC inh: 2; Autofluor counter: 2618; BoNT-A LC inh2: 0; BJeLR lethal: 1

How did c1ccc2c(NC3CCCC3)nnc(NC3CCCC3)c2c1 do in these assays?
3CLpro inhibitor: -6; Anthrax LF inh2: 2; BoNT-F LC inh: -4; Autofluor counter: 3938; BoNT-A LC inh2: 2; BJeLR lethal: 8

High-throughput results deposited in PubChem by several laboratories.
